# Screening results (PubChem BioAssay)
# GBA mod – human lysosomal glucosylceramidase modulation; hit rate 1.1% among 48,000; purified enzyme, resorufin glucoside fluorescence (screen aimed at inhibitors), 20 min; Potency, µM; in the data active means potency below about 15 µM; inconclusive means mostly about 16 µM to 33 µM;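 further: the screen sought inhibitors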
#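 Compounds titrated against 0.2 nM normal enzyme, 30 uM resorufin beta-D-glucopyranoside substrate, citrate/phosphate buffer with taurocholate and tween-20, pH 5.9. Reaction ran 20 min at room temperature; fluorescence (Ex 548/Em 600) gave AC50.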
# USP2a inh – USP2a (human) protease inhibition | USP2a enzymatic assay, qHTS inhibition | O75604 | Potency, µM (series often up to 38.3 µM), for inactives: at the top dose activity change, negative = inhibition, most hits filed as inhibitors | hit rate 0.1% among 60,000; further: nearly all actives have a fitted effect of over 60% in size
# Target sequence (O75604 whole entry, looked up): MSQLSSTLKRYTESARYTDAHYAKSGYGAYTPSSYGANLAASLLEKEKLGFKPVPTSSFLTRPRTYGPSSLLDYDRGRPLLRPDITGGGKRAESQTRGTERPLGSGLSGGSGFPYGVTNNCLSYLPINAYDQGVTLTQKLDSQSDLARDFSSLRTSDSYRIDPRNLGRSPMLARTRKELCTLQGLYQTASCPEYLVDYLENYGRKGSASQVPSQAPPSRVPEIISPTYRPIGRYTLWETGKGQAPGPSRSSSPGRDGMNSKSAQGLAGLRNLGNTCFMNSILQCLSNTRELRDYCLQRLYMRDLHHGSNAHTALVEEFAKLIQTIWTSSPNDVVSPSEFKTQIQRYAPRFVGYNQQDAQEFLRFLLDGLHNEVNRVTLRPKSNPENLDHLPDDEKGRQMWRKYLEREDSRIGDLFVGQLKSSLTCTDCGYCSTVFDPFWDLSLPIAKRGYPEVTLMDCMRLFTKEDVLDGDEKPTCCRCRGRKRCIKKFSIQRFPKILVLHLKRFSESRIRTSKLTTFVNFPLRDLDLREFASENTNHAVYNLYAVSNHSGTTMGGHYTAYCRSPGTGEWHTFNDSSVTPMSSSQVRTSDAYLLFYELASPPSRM
#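 20 nM USP2 core + cpd, 30 min RT; add 20 nM Ub-PLA2/20 uM NBD C6-HPC; read Ex460/Em535 at 0 h and 2.5 h. Normalized to NEM; qHTS curve fit/classification.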
# HEK293 cAMP ctrl – counter-screen for TSHR agonists: cAMP increase in parental HEK293; Potency, µM (highest dose often 57.1 µM), inactives show at the top dose activation, usual class: activators; AID 938; parental HEK293 CNG cAMP sensor, membrane potential fluorescence; hit rate 2.5% among 73,000; further: % of control where 0% means no effect; nearly all actives have a fitted effect of over 55% in size
#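 Parental HEK 293 cells stably expressing a cAMP-gated CNG channel were loaded with membrane potential dye containing 100 uM RO 20-1724 for 60 min. Compound added for 30 min; depolarization read as fluorescence intensity at 590 nm.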
# UbGFP stabilizer – inhibits proteasome, raising ubiquitin-GFP reporter fluorescence | 67,000 tested, under 10 active | Potency, µM (top dose mostly 45.9 µM), without a hit: at the top dose activation (GFP accumulation), usual class: activators | Ubiquitin-GFP reporter cells, proteasome inhibition, GFP fluorescence; response scale: untreated = 0%, 10 µM MG-132 = 100% | AID 526; active means well fitted activation curve with a large enough effect, not every such curve was filed as active; inconclusive means small, poorly fitted or top-dose-only effect, or another doubt; inactive means no such curve, though single readings can be large or run the other way
#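 U2OS Ub(G76V)-GFP reporter; O/N plating, 0.5% FBS; cpd 46 uM–2.9 nM, 4 h, 37 °C; GFP+ cell count, 488/515 nm; norm. to basal vs 10 uM MG-132; CRC fit.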
# TSHR agonist – TSH receptor (human) agonism; Potency, µM (top dose mostly 57.1 µM), without a hit: top-dose activation, usual class: activators; P16473; AID 926; hit rate 0.48% among 73,000; HEK293-CNG-TSHR cells (CNG channel as cAMP sensor), membrane potential dye, cAMP; active means well fitted activation curve with a large enough effect in the main read-out, with a control signal flat, not every such curve was filed as active; inconclusive means small, poorly fitted or top-dose-only effect, or a change in a side signal; inactive means no such curve, though single readings can be large or run the other way; % of control where 0% means no effect;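 further: the control signal comes from parental cells without the receptor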
#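 HEK 293 cells stably expressing TSHR and a cAMP-gated CNG channel; parental CNG-only cells as counterscreen. Cells preloaded 60 min with membrane potential dye plus 100 uM RO 20-1724, then compound 30 min; fluorescence read at 590 nm.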
# PK Bst – alters activity of Bacillus stearothermophilus pyruvate kinase. hit rate 1.2% among 51,000. purified pyruvate kinase, luminescence ATP production; ribose 5-phosphate activator present at AC10. Potency, µM. AID 361; in the data active means potency below about 11 µM; inconclusive means mostly about 12 µM to 25 µM;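 the screen sought inhibitors and activators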;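 further: scaled between full activation by ribose 5 phosphate and full inhibition by luteolin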
# * marks the source's active call; other numbers are inactive results; i = inactive; ? = inconclusive; . = not tested or not shown; [ ] = dose if it differs, or a comment. Hits are enriched below; roughly 4.1% of the tested compounds scored in any of these assays. Unless noted, the call rests on the fitted dose curve; in most records, active means well fitted curve in the direction sought with a large enough effect; inconclusive means small, poorly fitted or top-dose-only effect, or another doubt; inactive means no such curve, though single readings can be large; an effect the other way counts as inactive or inconclusive. Potency means the concentration at half of the fitted maximal effect.
SMILES,GBA mod,USP2a inh,HEK293 cAMP ctrl,UbGFP stabilizer,TSHR agonist,PK Bst
CC(=O)NCCNc1ccnc(-c2ccccc2C(F)(F)F)n1,.,17.2%,1.5%,4.2%,0.7%,.
COc1ccc(C2NC3=C(CCC3)C3(C#N)C(OC)(OC)N=C(N)C23C#N)cc1 (centres undefined),.,.,.,.,.,>11.4
Cn1cccc1C(=O)N1CCC2(CC1)CN(C(=O)Nc1cccc(C#N)c1)C2,.,47.3%,-5.4%,-8.8%,7.7%,.
CCOC(=O)c1ccc(Oc2nc(OC)nc(N(C)C)n2)cc1,.,4.6%,?,-3.0%,?,.
COCCn1c(=O)c(-c2ccc(Cl)cc2)nc2cnc(Oc3ccccc3)nc21,.,40.5%,?,4.0%,?,.
O=C(c1cc(-c2ccc(Cl)cc2)on1)N1CCOCC1,>76.9,-5.9%,-4.0%,-8.1%,-6.0%,.
CCOC(=O)c1sc(NC(=O)CSc2nnnn2-c2ccc(C)cc2C)nc1C,>76.9,10.7%,25.1µM*,-5.2%,?,>57
Cc1ccccc1NC(=O)c1ccccc1O,?,-6.7%,8.1%,6.3%,6.1%,>57
N=C(N)c1ccc(N2CCN(C3CCN(CC(=O)O)CC3)CC2)cc1,.,.,-10.8%,.,-1.5%,.
Cn1c(=O)c(-c2ccccc2)nc2cnc(OCc3ccccc3)nc21,.,6.4%,17.1%,-4.0%,7.7%,.
COCCn1c(=O)c(-c2ccc(F)cc2)nc2cnc(OCc3ccccc3)nc21,.,5.2%,9.0%,-9.3%,16.6%,.
CC(=O)Nc1cccc(Cn2cccn2)c1,>76.9,-5.5%,20µM*,-1.6%,?,>57
O=C(NCc1nc2ccccc2[nH]1)[C@H]1C[C@@H]1[C@H](NP(=O)(c1ccccc1)c1ccccc1)c1ccccc1,.,.,12.6µM*,.,?,.
CCOc1ccc(-c2nnc(NC(=O)c3ccc(OCC(C)C)c(OC)c3)o2)cc1,>76.9,32.3%,25.1µM*,-1.9%,?,>11.4
Cc1ccc(Cl)cc1N1CCN(Cc2nnnn2Cc2ccco2)CC1,>76.9,-4.6%,7.94µM*,1.3%,?,>57
Clc1ccc(/C=C\c2nc(Cl)c(-c3ccc(Cl)cc3)c(Cl)n2)cc1,.,.,8.6%[11.4 µM],-6.9%[9.17 µM],1.6%[11.4 µM],.
CCCCn1c2nc3ccccc3nc2c2c(=O)n(CCC)cnc21,5*,11.1%,?,.,?,>57
CCOC(=O)C(CC)Sc1nnc2n1C(C)(C)Cc1ccccc1-2 (centres undefined),>76.9,1.5%,20µM*,-2.1%,?,>57
CC1CCc2nc(NC(=O)Cc3cccs3)sc2C1 (centres undefined),>76.9,-2.6%,0.5%,0.0%,-16.6%,.
c1ccc(OCCn2c(-c3ccco3)nc3ccccc32)cc1,.,.,25.1µM*,.,?,.
Cn1c(C(=O)NCc2ccco2)cc2c(=O)[nH]c3ccccc3c21,>76.9,28.9%,3.0%,-8.6%,0.1%,4.41*
O=C(NC1CC2CCCC(C1)N2C1CC1)NC12CC3CC(CC(C3)C1)C2 (centres undefined),10.5*,8.1%,5.5%,-1.8%,4.7%,>57
C[C@@H](C(=O)N[C@@H](CO)Cc1ccccc1)[C@H]1C[C@]1(C)[C@H](NC(=O)OCc1ccccc1)c1ccccc1,.,.,10µM*,.,?,.
Fc1ccc2nc3[nH]c4ccccc4c3nc2c1,>76.9,2.6%,5.7%,-1.0%,3.7%,3.68*
COc1cc(-c2nnc(SCC(=O)c3cc(C)n(CC4CCCO4)c3C)o2)cc(OC)c1OC (centres undefined),13.2*,24.6%,5.2%,0.6%,18.1%,>57
SMILES,GBA mod,USP2a inh,HEK293 cAMP ctrl,UbGFP stabilizer,TSHR agonist,PK Bst
N#Cc1nc(-c2ccc(OCc3ccccc3Cl)cc2)oc1NCCCn1ccnc1,?,15.7%,-19.1%,0.0%,-8.0%,2.62*
COc1ccc(/C=N\n2nnc3ccccc32)cc1,>76.9,2.6%,25.9%,-6.5%,11.6%,2.16*
COc1ccc(NS(=O)(=O)c2cccc(-c3nnc4n3CCCCC4)c2)cc1,>76.9,9.5%,?,-2.3%,?,>57
c1ccc(Cn2nnnc2C(c2cccs2)N2CCCCCC2)cc1 (centres undefined),.,-23.1%,25.1µM*,-3.2%,?,>57
O=C(Oc1ccccc1)N1CCC2(CC1)CCN(c1ccncc1)CC2,.,28.6%,7.94µM*,0.0%,?,.
CN(C)Cc1ccccc1-c1nccc(NCc2cccs2)n1,.,-2.9%,25.1µM*,0.4%,?,.
Cc1nc(N2CCC(C)CC2)c2oc3ccccc3c2n1,>76.9,3.8%,25.1µM*,-0.9%,?,.
CCOC(=O)CCN1C(=O)[C@H]2[C@H]3[C@H](O)[C@H](O)C/C(=N/OCC(C)C)[C@@H]3CC[C@@H]2C1=O,.,.,0.4%[11.4 µM],.,1.3%[11.4 µM],.
Nc1nc(CSc2nnnn2-c2ccccc2)nc(N2CCCc3ccccc32)n1,>76.9,2.4%,9.0%,1.9%,1.1%,>57
Cc1ccc(OCc2nc(C#N)c(NCCCn3ccnc3)o2)cc1,.,-4.3%,18.7%,-5.8%,1.0%[11.4 µM],>57
NCCC[C@@H](CC(=O)N[C@@H]1CCCC[C@H]1C(=O)N[C@H](CC(=O)N[C@@H](CCC(=O)O)CC(=O)O)Cc1ccccc1)NC(=O)C[C@H](CO)NC(=O)[C@@H]1CNCC[C@H]1N,.,.,12.3%,.,.,.
Cn1c(-c2ccc(Br)o2)nc2cc(Br)ccc21,>76.9,-4.7%,15.8µM*,.,?,.
N#Cc1nc(COc2ccccc2)oc1NCCCn1ccnc1,.,4.0%,9.2%,-6.6%,11.1%,>57
Cc1cc(NC(=O)CS(=O)(=O)c2cn(Cc3ccccc3Cl)c3ccccc23)no1,.,46.6%,25.1µM*,-6.2%,?,>57
CN(C)CCO[C@](C)(c1ccccc1)c1ccccn1,.,-6.1%[17.1 µM],4.9%[25.6 µM],0.9%[20.5 µM],-2.5%[25.6 µM],.
CCCCC(CC)C(=O)O (centres undefined),.,.,31.6%,.,11.3%,.
CCCCc1c2ccccc2nc2[nH]c3ccccc3c12,.,.,12.6µM*,.,?,.
CN(C)Cc1ccccc1-c1nccc(N(C)Cc2ccco2)n1,.,11.9%,31.6µM*,-5.3%,?,.
COc1ccc(CNc2n[nH]c(NCc3ccc(OC)c(OC)c3)n2)cc1OC,>76.9,9.4%,2.5%,9.7%,2.4%,>57
CCC(C)(C)n1nnnc1CN(Cc1cccs1)Cc1cc2cc(OC)ccc2[nH]c1=O,i,.,15.8µM*,-4.3%,?,>57
COc1ccc(C(=O)N=c2nc3ccccn3s2)cc1,>76.9,-6.4%,-9.2%,-0.3%,1.1%,0.678*
COc1cccc(-c2nc(Cc3ccc(OC)c(OC)c3)no2)c1,.,3.3%,25.1µM*,-12.5%,?,.
C[C@@H](CN1CCC(Cc2ccccc2)CC1)[C@H](O)c1ccc(O)cc1,.,2.8%,-0.5%,0.2%,11.2%,.
CCOC(=O)c1c(C)[nH]c(C(=O)COC(=O)c2oc3ccc(OC)cc3c2C)c1C,.,30.8%,6.7%,0.3%,3.1%,>57
Cc1ccc(C)c(S(=O)(=O)N2CCC(c3nc4c(nnn4Cc4ccc(F)cc4)c(=O)[nH]3)CC2)c1,7.11*,61.4%,5.3%,5.6%,2.8%,>57
Cc1cc(N)c(-n2cc3c(=O)n(C)c(=O)n(C)c3c2)cc1C,>76.9,25.7%,1.9%,-2.9%,0.9%,>11.4
